Screen size: about 310,000 compounds; about 14,000 (4.5%) showed an effect of 50% or more. Effects have a minus sign here. For the sample, strong results were picked, then their nearest neighbours and some compounds at random.
target: human ether-à-go-go-related gene (hERG) potassium channel (human, UniProt Q12809); test: primary screen, population patch clamp on CHO cells stably expressing hERG; higher = less effect of the substance
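Further: peak tail current of the secondary pulse compared with the same well before compound.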

Sequence of human ether-à-go-go-related gene (hERG) potassium channel (Q12809 whole entry, looked up): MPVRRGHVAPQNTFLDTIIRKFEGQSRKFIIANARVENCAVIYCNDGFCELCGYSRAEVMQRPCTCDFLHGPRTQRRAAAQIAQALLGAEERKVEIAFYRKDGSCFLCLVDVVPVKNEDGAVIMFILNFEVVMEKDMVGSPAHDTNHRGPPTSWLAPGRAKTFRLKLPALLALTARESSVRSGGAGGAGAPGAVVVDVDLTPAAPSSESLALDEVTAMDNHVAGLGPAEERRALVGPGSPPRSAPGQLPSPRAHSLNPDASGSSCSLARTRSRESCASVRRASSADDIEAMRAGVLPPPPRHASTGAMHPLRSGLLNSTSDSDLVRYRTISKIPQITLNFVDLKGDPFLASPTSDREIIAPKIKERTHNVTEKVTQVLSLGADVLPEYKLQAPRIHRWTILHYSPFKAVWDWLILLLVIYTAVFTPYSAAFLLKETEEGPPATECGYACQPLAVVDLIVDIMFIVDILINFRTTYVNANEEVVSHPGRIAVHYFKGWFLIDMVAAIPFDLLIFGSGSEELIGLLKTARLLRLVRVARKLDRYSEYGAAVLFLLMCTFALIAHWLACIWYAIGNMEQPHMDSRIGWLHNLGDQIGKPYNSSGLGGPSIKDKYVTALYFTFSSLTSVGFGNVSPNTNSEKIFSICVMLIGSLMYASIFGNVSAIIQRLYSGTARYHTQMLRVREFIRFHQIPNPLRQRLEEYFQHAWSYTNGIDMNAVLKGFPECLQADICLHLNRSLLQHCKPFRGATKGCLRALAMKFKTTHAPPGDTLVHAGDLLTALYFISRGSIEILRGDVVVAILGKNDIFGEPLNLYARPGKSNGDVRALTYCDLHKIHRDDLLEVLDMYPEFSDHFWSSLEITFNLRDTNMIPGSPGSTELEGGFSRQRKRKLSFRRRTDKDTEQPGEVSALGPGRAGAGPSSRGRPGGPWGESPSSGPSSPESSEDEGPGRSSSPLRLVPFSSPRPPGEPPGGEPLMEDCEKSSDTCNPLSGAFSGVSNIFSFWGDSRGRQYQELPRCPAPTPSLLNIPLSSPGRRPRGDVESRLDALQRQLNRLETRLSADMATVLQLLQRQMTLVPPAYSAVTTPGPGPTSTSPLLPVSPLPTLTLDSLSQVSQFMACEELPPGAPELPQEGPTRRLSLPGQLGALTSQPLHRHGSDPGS

Structure (SMILES)	hERG current change (%, negative = inhibition) at 10uM
CCN1C(=O)[C@H]2[C@@H](c3ccc(OC)cc3)N3C(=O)CN(CCOC)C(=O)[C@@]3(C)[C@H]2C1=O	-2.75%
Cc1ccc(-n2nc3c(c2NC(=O)c2ccco2)CS(=O)C3)cc1 (stereo not shown)	-8.69%
CCOc1ccc(NC(=O)CN(C)C(=O)c2c(-c3c(F)cccc3Cl)noc2C)cc1OCC	-3.83%
COc1ccccc1CN1CCN(Cc2ccc(Cl)cc2)CC1.O=C(O)C(=O)O	-62.5%
O=C(O)c1nn(CC(=O)N2CCN(c3ccccc3)CC2)c(=O)c2ccccc12	8.36%
CCOC(=O)c1ccc(NC(=O)NCCN2CCCCC2)cc1	-31.6%
CCOc1cccc2sc(N(CCN(C)C)C(=O)c3ccc4c(c3)OCCO4)nc12.Cl	-53.5%
Cc1c(C)c2ccc(OS(C)(=O)=O)cc2oc1=O	-58.4%
Cc1ccc(Cl)cc1N1CCN(S(=O)(=O)c2cccc(S(=O)(=O)N3CCCC3)c2)CC1	2.64%
COC(=O)CC1=C(C(=O)OC)C2(C(=O)N(C)c3ccccc32)C(C#N)=C(N)O1 (stereo not shown)	14.7%
Nc1nc(SCc2nc3sc4c(c3c(=O)[nH]2)CCCC4)n[nH]1	8.47%
CCc1nc(SCC(=O)O)c2c3c(sc2n1)COC(C)(C)C3	23.2%
CCN(CC)C(=O)C1CCCN(Cc2ccccc2)C1 (stereo not shown)	9.57%
C=CCN(c1ccccc1)S(=O)(=O)c1cccc(C(=O)NNC(=O)c2ccncc2)c1	-7.43%
COc1ccc2c(C)c(CC(=O)N3CCN(C(=O)C4COc5ccccc5O4)CC3)c(=O)oc2c1C (stereo not shown)	-53.7%
C=CCn1c(O)c(C(C)=NCCc2c[nH]c3ccccc23)c(=O)[nH]c1=O	-31.9%
CCCn1c2ccccc2c2cnn(CC(=O)NCCN(CC)CC)c(=O)c21	-66.6%
O=C(O)c1cc(-c2ccc(Cl)cc2)n(-c2cccc(Cl)c2)n1	23.4%
CC(=O)N1CCN(c2ccc(S(C)(=O)=O)cc2[N+](=O)[O-])CC1	-12.7%
CCCCCCCCCCCCN1[C@@H](CC(=O)OC)c2cc(F)cc(F)c2S1(=O)=O	11.1%
CCN1C(=NCCc2cccnc2)N[C@@H](c2ccccc2)C(C(=O)OC)=C1C	-51.2%
Cc1ccc(Cn2c(CN3CCN(C(=O)c4ccco4)CC3)nc3c2c(=O)n(C)c(=O)n3C)cc1	-54.2%
CCOc1cccc2cc(C(=O)N3CCOCC3)c(=O)oc12	14.6%

Structure (SMILES)	hERG current change (%, negative = inhibition) at 10uM
O=C(c1ccc(F)cc1)N1CCCC(c2nc(-c3cccs3)no2)C1 (stereo not shown)	-18.5%
Cc1nc2ccc(Cl)cc2c(-c2ccccc2)c1C(=O)N(C)C.Cl	-5.56%
COc1ccc(S(N)(=O)=O)cc1C(=O)NCCCN1CCN(c2ccc(C)cc2)CC1	-50.7%
COc1ccccc1C(=O)NNC1=NS(=O)(=O)c2ccccc21	20.3%
COc1ccc(C(=O)Nc2nnc(S(=O)(=O)N3CCOCC3)s2)cc1	-3.02%
CC(C)CCN(C(=O)CNC(=O)c1cccs1)C(C(=O)NC1CCCCC1)c1cccnc1 (stereo not shown)	-36.4%
CCc1ccc(Nc2n[n+](-c3ccccc3)c(-c3ccc(SC)cc3)s2)cc1.[Cl-]	-2.72%
O=C(Nc1ccncc1)C1CCN(S(=O)(=O)c2ccc(Cl)c(C(F)(F)F)c2)CC1	-69.9%
CCOC(=O)c1c(NC(=O)CN2CCOCC2)sc2c1CCCC2=O	-6.33%
COc1ccc(OC)c(NC(=O)c2ccccc2SC)c1	-40.2%
COc1ccc(C(=O)Nc2ccc(CN3CCOCC3)cc2)cc1	-1.82%
C/C(=N\N=C1\NC(=O)C(CC(=O)Nc2ccc(Cl)cc2)S1)c1ccco1 (stereo not shown)	13%
O=c1c2ccc([N+](=O)[O-])cc2ncn1CCOc1ccccc1	-8.16%
O=C(C1COc2ccccc2O1)N1CCCC1 (stereo not shown)	16.8%
O=C(/C=C/c1ccccc1)OCc1cnc(Cl)s1	-6.4%
O=C(CCn1c(=S)oc2ccccc21)N1CCCCC1	-7.1%
CCc1ccc2c(c1)C(c1cccs1)=NNC(c1cccnc1)=N2	-48.6%
Cc1ccccc1NC(=O)c1cnn(-c2ccccc2)c1NC(=O)c1ccco1	0.329%
COc1ccc(NC(=O)C(=O)NCCN2CCN(C(=O)c3ccc(C(C)(C)C)cc3)CC2)cc1	-2.54%
CC(=O)c1cc(C(c2csc(C(C)=O)c2)c2csc(C(C)=O)c2)cs1	-72.6%
Cc1ccc(C2(c3ccccc3)NC(=O)N(CC(=O)NC3(C#N)CCCC3)C2=O)cc1C (stereo not shown)	-63.4%
CCN(CC)CCNC(=O)c1cc(Nc2ccc(OC)c(OC)c2)nc2ccccc12	-23.8%
C=CCNc1nc(NCc2ccccc2)c(C#N)c2c1CN(C)CC2	-68.1%

Source: article PMC4336329 (PLoS ONE, 2015)
